# The list shows a part of the results. Inconclusive results are not listed. Unmarked numbers belong to inactive results. Active and inactive are the calls of the source. Calls follow the shape of the full dose curve.
# Biological target: Polyprotein P1234 (Chikungunya virus (strain S27-African prototype)) (UniProt Q8JUX6)
# Test: Selectivity profile for inhibitors of NSP2Pro chikungunya virus (CHIKV): Endogenous NS2/3 peptide Counterscreen (AID 1964103); also: nearly all actives have a fitted effect of over 55% in size
# Conditions: Purified CHIKV nsP2 protease, endogenous NS2/3 peptide cleavage; series mostly up to 51 µM; activity change, negative = inhibition: at the top concentration
# Text: PI: Natalia J. Martinez Ph.D.
# National Center for Advancing Translational Sciences (NCATS),
# National Institute of Health (NIH), Rockville, Maryland
# Chikungunya virus (CHIKV) is a mosquito-borne RNA virus that has emerged as one of the most important global arboviral threats in the last decade. Although the first CHIKV vaccine has recently been FDA approved for use in healthy adults at increased risk, to date, there are no available antiviral drugs for CHIKV infection. CHIKV nsP2 protease plays a crucial role in the processing of the viral polypeptide precursor to release enzymes required for viral replication, thus making it a promising drug target for antiviral discovery. Here, we established a high-throughput pipeline to identify small molecule inhibitors of nsP2 proteolytic activity. The pipeline is composed of a suite of 1,536-well in vitro assays to support quantitative high-throughput (qHTS) screening campaigns. Specifically, we developed a fluorescence resonance energy transfer (FRET)-based assay using a fluorogenic peptide substrate encompassing an endogenous cleavage site and purified recombinant protease domain (nsP2pro). Using this assay, we interrogated ~37,000 small molecules, including those in drug repurposing libraries as well as chemically diverse and medicinal chemistry-friendly compounds. Hits were selected for follow-up validation against full-length nsP2 and an additional peptide. FRET-based 1,536-well assays for papain, hepatitis C virus NS3-4A, and human furin proteases were implemented to characterize compound selectivity. […] Novel compounds were identified to be potential nsP2 inhibitors and molecular docking analyses were performed to explain the binding mode of selected hits. In vitro antiviral activity was evaluated for a subset of compounds using a high-throughput CHIKV infection assay. To our knowledge, the pipeline presented here is unprecedented for CHIKV antiviral discovery research.
# PROTOCOL TABLE (as described by Inglese J, Shamu CE and Guy RK. 2007)
# SEQUENCE No. (e.g., 1, 2, 3, etc.); […] (e.g., Cells, Incubation, Reagent, etc.); VALUE; DESCRIPTION.
# 1; Control / Compound; 20 nL; Echo 655 acoustic dispenser, Greiner 1536-well solid bottom black plate.
# 2; Enzyme; 4 uL; BioRAPTR FRD liquid dispenser (Beckman Coulter).
# 3; Incubation; 15 min; room temperature.
# 4; Reagent; 4 uL; 2.5 uM endogenous NS2/3 peptide substrate.
# 5; Incubation; 1 hr; room temperature.
# 6; Detection; Fluorescence; WiewLux microplate reader (PerkinElmer), 525 nm excitation, 598/25 nm emission.
# NOTES (numbers refer to sequence numbers above).
# 1. Briefly, 20 nL DMSO, positive control ZnAc (20nM final concentration), and test compounds were transferred into a 1,536-well solid bottom black plate (789176-F, Greiner One) via Echo 655 acoustic dispenser (Beckman Coulter). For primary screens, compounds were tested at 7 concentrations, 1:3 dilution points ranging from 25 uM to 34 nM. Follow-up confirmatory screens were carried out at 11 concentrations, 1:3 dilution points from 25 uM to 0.42 nM.
# 2. Four uL nsP2pro enzyme mix (150 nM final concentration) in 10 mM Tris-HCl pH 8.0 with 0.01% Tween 20 assay buffer was dispensed into the plate using a BioRAPTR FRD liquid dispenser (Beckman Coulter).
# 3. The plate was incubated at room temperature (protected from light) for 15 min
# 4. Four microliter of endogenous NS2/3 peptide substrate (peptide 3: TMR-[…]/APSYR-K-QSY7; 2.5 uM final concentration) in assay buffer was added to the plate.
# 5. After 1 hour, plates were immediately read on a ViewLux high-throughput CCD imager (Exposure = 10 sec, Gain = High, Speed = Slow, Binning = 2X). The above assay was also incorporated in the NCATS HTS facility41, which allowed for robotic liquid and compound dispensing, microplate handling, and fluorescence reading.
# Inglese J, Shamu CE and Guy RK, Reporting data from high throughput screening of small molecule libraries, Nature Chemical Biology, 2007, 3(8): 438-441. doi.org/10.1038/nchembio0807-438.
# % is scaled to controls: 0 for no effect and ±100 for the full control effect; potency is read from the fitted curve at half-maximal effect.
# Sequence of Polyprotein P1234 (Chikungunya virus (strain S27-African prototype)) (Q8JUX6 whole entry, looked up): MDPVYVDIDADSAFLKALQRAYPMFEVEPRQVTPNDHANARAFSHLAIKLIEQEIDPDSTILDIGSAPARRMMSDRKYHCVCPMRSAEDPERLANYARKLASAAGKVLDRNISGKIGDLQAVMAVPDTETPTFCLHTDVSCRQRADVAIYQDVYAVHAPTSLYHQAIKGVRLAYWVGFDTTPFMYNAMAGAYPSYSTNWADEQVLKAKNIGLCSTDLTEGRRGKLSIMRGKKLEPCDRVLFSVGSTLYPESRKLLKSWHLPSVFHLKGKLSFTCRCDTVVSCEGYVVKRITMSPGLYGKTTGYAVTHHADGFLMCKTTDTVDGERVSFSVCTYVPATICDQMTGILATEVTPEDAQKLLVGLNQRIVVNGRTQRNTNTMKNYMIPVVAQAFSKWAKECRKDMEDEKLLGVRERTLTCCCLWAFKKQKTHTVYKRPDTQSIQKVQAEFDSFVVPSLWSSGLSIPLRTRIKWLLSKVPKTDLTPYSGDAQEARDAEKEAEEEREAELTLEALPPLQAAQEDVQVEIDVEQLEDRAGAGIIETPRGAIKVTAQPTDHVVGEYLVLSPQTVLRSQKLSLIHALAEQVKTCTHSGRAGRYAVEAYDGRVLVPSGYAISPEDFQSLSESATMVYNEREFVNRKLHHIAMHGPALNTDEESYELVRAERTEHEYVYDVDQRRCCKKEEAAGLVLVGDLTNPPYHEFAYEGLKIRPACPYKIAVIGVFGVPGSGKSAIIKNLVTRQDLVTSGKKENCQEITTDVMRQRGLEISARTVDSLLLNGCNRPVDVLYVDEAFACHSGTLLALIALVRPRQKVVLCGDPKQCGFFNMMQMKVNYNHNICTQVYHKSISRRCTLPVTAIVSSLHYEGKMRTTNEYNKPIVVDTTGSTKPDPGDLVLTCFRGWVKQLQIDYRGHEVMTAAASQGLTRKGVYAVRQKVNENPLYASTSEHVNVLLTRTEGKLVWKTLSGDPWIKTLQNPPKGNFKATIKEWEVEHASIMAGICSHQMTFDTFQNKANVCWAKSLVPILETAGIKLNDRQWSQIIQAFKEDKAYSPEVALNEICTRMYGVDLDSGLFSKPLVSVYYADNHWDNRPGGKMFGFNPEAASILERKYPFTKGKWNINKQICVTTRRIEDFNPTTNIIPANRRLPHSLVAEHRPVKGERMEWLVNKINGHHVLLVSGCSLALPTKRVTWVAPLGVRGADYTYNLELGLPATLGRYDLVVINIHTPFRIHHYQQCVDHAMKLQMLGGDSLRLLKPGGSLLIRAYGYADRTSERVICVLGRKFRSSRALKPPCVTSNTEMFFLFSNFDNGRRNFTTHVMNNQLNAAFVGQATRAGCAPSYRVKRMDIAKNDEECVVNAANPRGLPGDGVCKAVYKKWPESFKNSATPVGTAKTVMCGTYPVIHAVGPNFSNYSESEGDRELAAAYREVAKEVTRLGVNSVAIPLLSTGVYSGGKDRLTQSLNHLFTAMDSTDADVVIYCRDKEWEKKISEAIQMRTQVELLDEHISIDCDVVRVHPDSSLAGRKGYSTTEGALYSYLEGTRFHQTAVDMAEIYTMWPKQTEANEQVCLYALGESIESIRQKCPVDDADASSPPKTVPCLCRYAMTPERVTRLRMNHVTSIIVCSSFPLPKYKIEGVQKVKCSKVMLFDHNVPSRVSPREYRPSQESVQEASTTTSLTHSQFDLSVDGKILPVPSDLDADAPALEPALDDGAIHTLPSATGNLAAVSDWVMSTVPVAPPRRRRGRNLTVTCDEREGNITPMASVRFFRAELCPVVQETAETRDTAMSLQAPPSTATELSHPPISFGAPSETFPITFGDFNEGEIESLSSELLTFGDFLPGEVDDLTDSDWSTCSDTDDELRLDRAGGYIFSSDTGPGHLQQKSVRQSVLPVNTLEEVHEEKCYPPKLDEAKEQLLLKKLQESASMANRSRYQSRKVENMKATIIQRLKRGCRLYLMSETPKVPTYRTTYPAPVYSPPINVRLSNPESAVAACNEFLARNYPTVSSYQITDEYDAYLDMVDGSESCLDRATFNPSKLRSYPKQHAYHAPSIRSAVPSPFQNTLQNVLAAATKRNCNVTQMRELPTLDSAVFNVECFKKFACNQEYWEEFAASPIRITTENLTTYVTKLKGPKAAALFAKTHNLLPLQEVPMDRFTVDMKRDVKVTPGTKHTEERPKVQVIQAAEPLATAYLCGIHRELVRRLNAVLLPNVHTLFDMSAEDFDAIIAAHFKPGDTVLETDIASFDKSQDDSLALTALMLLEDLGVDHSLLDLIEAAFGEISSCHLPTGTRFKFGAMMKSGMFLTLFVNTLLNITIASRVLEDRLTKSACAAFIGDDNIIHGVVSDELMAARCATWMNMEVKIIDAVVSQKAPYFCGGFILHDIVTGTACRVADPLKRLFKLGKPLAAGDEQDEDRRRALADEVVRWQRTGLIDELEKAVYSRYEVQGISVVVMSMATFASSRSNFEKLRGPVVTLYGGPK
Compound,"activity change, negative = inhibition",outcome,Potency
C[C@@H]1[C@H](O)[C@@H]2OC(=O)C3=C2[C@H](CCC3)[C@@]12C[C@@H](c1ccoc1)OC2=O,4.66% [at 33.5 µM],–,–
CCC(C)C(=O)OC1C(C)C2(O)C(C=C(CO)CC3(O)C(=O)C(C)=CC32)C2C(C)(C)C12OC(=O)C(C)C (stereo not given),–,inactive [at 17.2 µM],–
O=C(O)c1cccc(-n2[nH]c(-c3ccccc3)cc2=O)c1,76.4%,–,–
CC1=C(/C=C/C(C)=C/C=C/C(C)=C/C=C/C=C(C)/C=C/C=C(C)/C=C/C2=C(C)CCCC2(C)C)C(C)(C)CCC1,-19.9%,–,–
CCOc1ccc(N(Cc2ccccc2)C(=O)c2nc(S(C)(=O)=O)ncc2Cl)cc1,–,–,4.61 µM (active)
CCc1ccccc1NC(=O)c1cnn(-c2ccc(F)cc2)c1C1CCNCC1,-19.4%,–,–
CCOc1ccc(NC(=O)c2c(NC(=O)Cc3ccccc3)sc3c2CCC(C)C3)cc1 (stereo not given),–,–,13 µM (active)
N#CSc1cc(SC#N)c(N)nc1N,–,–,0.206 µM (active)
Cn1nnnc1Sc1ncnc2n[nH]c(-c3cccc(S(C)(=O)=O)c3)c12,–,–,4.47 µM (active)
Cc1c(S(=O)(=O)O)oc2c1C(=O)C(=O)c1c-2ccc2c1CCCC2(C)C,-3.07%,–,–
C[C@@H]1C[C@@H](O)[C@@]23CO[C@]2(CO)C[C@@H](O)CC3[C@@]12CC(c1ccoc1)OC2=O (stereo not given in full),–,inactive,–
CO[C@]1(NC(=O)CSC(F)F)C(=O)N2C(C(=O)O)=C(CSc3nnnn3CCO)CO[C@H]21,1.15%,–,–
Oc1ccc(OC2CCCCO2)cc1 (stereo not given),-6.04%,–,–
CCOc1ccc(NC(=O)c2c(NC(=O)Cc3ccccc3)sc3c2CCCCC3)cc1,–,–,16.3 µM (active)
CC(=O)N[C@@H](C(=O)O[C@H]1CCC(C)(C)[C@@H]2CCC3=C(COC3=O)[C@@]12C)C(C)C,-0.53% [at 33.5 µM],–,–

# — PubChem BioAssay (NCATS)
